About 79,000 compounds went through this panel and 15% of them were active in at least one assay; those are over-represented in the sample as a whole. The source made the active and inactive calls. No stated cut-off is given here; in the data, active means growth inhibition above about 70%; inactive means the rest.

This assay is described as follows: NCI Yeast Anticancer Drug Screen. Data for the cln2 rad14 strain (AID 165).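 Further: 0% = growth equal to vehicle treated cultures.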 The note with it: S. cerevisiae cln2 rad14 strain, at 50.0 µM, hits give high values. As to the method:
Growth inhibition of yeast strains with defined genetic alterations is measured as a screen for potential anti-cancer activity. Selected strains with alterations in DNA damage repair or cell cycle control were exposed to compounds and growth inhibition was measured relative to vehicle treated controls. The strain used in this assay is cln2 rad14
As for `CN1c2ccccc2Nc2cc(C#N)ccc21`, the growth inhibition is -30.4% (inactive). For `Cc1ccc(Cc2cc(=O)[nH]c(=S)[nH]2)cc1`, the growth inhibition was -26.9% (inactive). Regarding `CC1=CC(C)(C)N=C2SC(=O)c3nc4ccccc4c(=O)n3N12`, the growth inhibition was -11.3% (inactive). Consider `Cc1nc2n(c1C(N)=O)CCS2`, for which the growth inhibition was -55.8% (inactive).

`O=C1Cc2nc3ccccc3nc2CC(=O)c2ccccc21`: the growth inhibition is -19.9% (inactive).

Consider `COc1ccc(CCc2ccc(Cl)cc2)cc1`, for which the growth inhibition was 15.5% (inactive). Consider `Cc1ccc(O)c(C(=O)C[n+]2ccccc2)c1`, for which the growth inhibition was 1.2% (inactive). Consider `O=[N+]([O-])c1ccc(O)c(C=NCCCN=Cc2cc([N+](=O)[O-])ccc2O)c1`, for which the growth inhibition is -6.95% (inactive). As to `CC(=O)OCC1OC(n2cc(CBr)nn2)C(OC(C)=O)C(OC(C)=O)C1OC(C)=O` (stereo not given), the growth inhibition was -13.6% (inactive). The value for `CC(C)(C[NH-])C[NH-].[Cl][Pt+2][Cl]` was 18.6% (inactive); that for `CC(C)COC(=N)c1ccccc1C1(O)CCCCC1` was -18.8% (inactive); that for `Cc1cccc(C)c1C` was -3.05% (inactive).

In the case of `CCOc1cc2c(cc1C/C=C/c1ccc(OC)cc1)OCO2`, the growth inhibition was -0.75% (inactive).

`CC(C)CCc1ccccc1O`: the growth inhibition was -19.9% (inactive). For the compound `CCC(=O)C12CCCC1=NC(=N)N=C2C1=NC(=N)N=C2CCCC21C(=O)CC` (stereo not given), the growth inhibition is 2.75% (inactive).

Consider `CC(=O)O[C@H]1CC[C@@]2(C)[C@@H](CC[C@@H]3[C@@H]2CC(=O)[C@@]2(C)[C@H]3C[C@@H]3CC(C)=CC(=O)[C@@H]32)C1`, for which the growth inhibition was -20.6% (inactive). As for `CC(=O)N(C(C)=O)n1c(Cc2ccc(Cl)cc2)n[nH]c1=O`, the growth inhibition was -5.55% (inactive).

`Cc1cccc(C)c1NC(=O)N1CCN(C)CC1`: the growth inhibition is -75.8% (inactive). `S=C(Cc1ccc2ccccc2c1)N1CCOCC1`: the growth inhibition was 23.6% (inactive). With `CCOC(=O)c1nc2ccc(C(F)(F)F)cc2nc1NCc1ccc(F)cc1`, the growth inhibition is 10.2% (inactive). The value for `COC1N(C2C=CC(CO)O2)C(=O)NC(=O)C1(C)Br` (stereo not given) was 2.75% (inactive). As to `C=CCCCCCCCCO`, the growth inhibition is -13% (inactive).

For `O=NN(CCCl)C(=O)NC1CCC(C(=O)O)CC1` (stereo not given), the growth inhibition was -7.8% (inactive). As to `CC(SCc1ccccc1)C(NC(=O)c1ccccc1)C(=O)O` (stereo not given), the growth inhibition was -0.3% (inactive).

Turning to `Cn1c(=O)c2ccccc2c2cc([N+](=O)[O-])ccc21`, the growth inhibition is 1.1% (inactive). The value for `Clc1cccc(-c2sc(-c3ccsc3)cc2Cc2ccsc2)c1` was -28.6% (inactive). Consider `CCOC(=O)CN=NNc1ccc([N+](=O)[O-])cc1`, for which the growth inhibition is -42.2% (inactive).

Turning to `CCOC(=O)C(=O)c1c(C)[nH]c(C)c1C(=O)OCC`, the growth inhibition was -23.1% (inactive). As for `CCOC(=O)C(=CNC(=S)Nc1cc(C)ccc1C)C(=O)OCC`, the growth inhibition is -19.1% (inactive). Regarding `CCOC(=O)C[C@](C)(O)C1CCCN1` (stereo not given in full), the growth inhibition is 5.3% (inactive). For `COc1ccc(C23CCCC(=O)C2C2C(=O)CCCC23c2ccc(OC)cc2)cc1` (stereo not given), the growth inhibition was 10.6% (inactive). On to `CC(C)CSCC1OC(n2cnc3c(N)nccc32)C(O)C1O` (stereo not given), for which the growth inhibition was 10% (inactive). The value for `C[Si](C)(C)Oc1cc(N=NNC2=CC(=O)c3ccccc3C2=O)c(O)c2ccccc12` was -24% (inactive). In the case of `O=C1OC(Nc2ccccc2)C(Cl)=C1Cl` (stereo not given), the growth inhibition was 20.3% (inactive). As for `COc1cccc(/C=N\N=C\c2cccc(OC)c2O)c1O`, the growth inhibition is -7.05% (inactive). As to `CC1=CC(=O)CC2(C)CCC(C(C)CC(=O)CC(C)C)CC12` (stereo not given), the growth inhibition was 91.3% (active). With `CC(C)(S(=O)(=O)Oc1ccccc1)S(=O)(=O)Oc1ccccc1` the figure was -16.9% (inactive).

`Cc1ccc(S(=O)(=O)N(CCOc2c3occc3cc3ccc(=O)oc23)CCN(CCN(CCOc2c3occc3cc3ccc(=O)oc23)S(=O)(=O)c2ccc(C)cc2)S(=O)(=O)c2ccc(C)cc2)cc1`: the growth inhibition is -31.6% (inactive). With `Oc1[nH]c2ccccc2c1N=Nc1nc(-c2ccccc2)cs1`, the growth inhibition was -0.9% (inactive). The value for `CN(C)Cc1c(-c2ccc(Br)cc2)oc(-c2ccc(Br)cc2)c1Br` was -10.4% (inactive).

Values taken from PubChem BioAssay (NCI).
